Experimental data from PubChem BioAssay (NCI).
About 83,000 compounds went through this panel and 20% of them were active in at least one assay; those are over-represented in the sample as a whole.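 Cells were grown in 96-well plates and exposed to the test compound at a single concentration for 48 hours; results are reported as percent growth, with values below 10 considered active.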 A number with no mark means an inactive call. Calls of active or inactive are those of the source.

tested on: MDA-MB-468 breast; assay: NCI-60 one-dose screen, 48 h (100 = growth as untreated, 0 = no growth, -100 = all killed); settings: 10 µM unless noted

First: COc1cc(CCn2nnc3c(NCCCCO)ncnc32)cc(OC)c1
Second: COc1cccc2c(=O)c3c(sc12)c(NCCCNCCO)nc1ccccc13
The growth of the first is higher: 93.5% for the first, 71.3% for the second.

Compared with `O=C(Nc1ccc(N2CCNCC2)cc1)c1[nH]ncc1Nc1cc(Oc2ccccc2)ncn1`, `Cc1ccc2nc(-c3ccc(C(=O)NNC(=S)Nc4ccccc4)cc3)[nH]c2c1` is higher in growth: 34.6% for the first, 98.6% for the second.

First: CC(C)(C)n1cc(-c2ccnc(NCCCNS(=O)(=O)c3cccc4ccccc34)c2)c(-c2cccc(F)c2)n1
Second: COc1cc(-c2nc3sccn3c2-c2ccnc(NCCCNS(=O)(=O)c3ccc(F)cc3)n2)ccc1F
The growth of the first is lower: 52.5% for the first, 61.3% for the second.

Going from `CCCCCc1ccc(S(=O)(=O)Nc2cccc(-c3csc(NCCN4CCN(C)CC4)n3)c2)cc1` to `CNC(=O)c1cc(-c2ccc(NS(=O)(=O)c3ccc(C)cc3)cc2)nc2cccnc12`, the growth falls from 87.3% to 71.1%.

Going from `COc1cc(/C=C2\C(=O)Nc3ccccc32)cc(OC)c1O` to `CCn1cc(C(=O)N/N=C/c2ccccc2)c(=O)c2cc(F)c(N3CCNC(C)C3)c(F)c21` (stereo not given), the growth rises from 20.4% to 30.4%.

Going from `Cn1c(-c2ccc(Br)cc2)c(O)c(=O)c2c(F)cccc21` to `Cc1ccc(-c2nn(-c3ccccc3)cc2C=C2C(=O)ON=C2C(C)C)cc1`, the growth rises from 39.7% to 94%.

First: COc1ccc(Cn2cc3c(c2-c2ccccc2)CCc2cncnc2-3)cc1
Second: COc1ccc(C/C(C)=C(\c2ccc(Cl)cc2)c2ccc(OCCN3CCCCCC3)cc2)cc1
The growth of the first is lower: 32.5% for the first, 70.9% for the second.

Going from `O=C(/C=C/c1ccccc1)N(C1CCCCC1)C1CCCCC1` to `O=S(c1ccccc1)c1ccc2nnnn2n1` (stereo not given), the growth rises from 72.4% to 112%.

Compared with `O=C(CSc1nc2ccccc2[nH]1)NCc1ccccc1`, `COC(=O)c1nc(-c2ccccc2)oc1S(=O)(=O)n1nc(C)cc1N` is lower in growth: 101% for the first, 59.2% for the second.

First: CC(=O)OC(C)C(=O)NCC(C)O (stereo not given)
Second: Cc1cc(CC(=O)O)n(C)c1C(=O)c1ccc(Cl)cc1
The growth of the first is higher: 105% for the first, 101% for the second.

Compared with `O=c1nc2c(-c3nc4ccccc4s3)n[nH]n2c2sc3c(c12)CCCC3`, `COc1c(B(O)O)cccc1-c1nc2ccc3[nH]ncc3c2c2c1CCC2` is lower in growth: 120% for the first, 60% for the second.

First: CC(=O)c1cc2c(N)c(C(=O)Nc3cccc4c3OCCO4)sc2nc1C
Second: CCOC(=O)C1=C(C)n2nc(CC#N)c(C#N)c2NC1c1ccc(CC)cc1 (stereo not given)
The growth of the first is lower: 86.1% for the first, 114% for the second.

First: CC(C)Cn1c2c(c(=S)[nH]c1=O)CCC2
Second: Cc1cn(C2CC(F)C(CO)O2)c(=O)[nH]c1=O (stereo not given)
The growth of the first is higher: 112% for the first, 90.7% for the second.

Going from `O=C(O)c1cn(C2CC2)c2cc(N3CCN(C(=O)N4CCOCC4)CC3)c(F)cc2c1=O` to `O=S(=O)(NC1c2ccccc2C[C@H]1O)c1ccc(Cl)cc1Cl` (stereo not given in full), the growth falls from 103% to 85.7%.

Going from `CC(Br)C(O)c1cc2c(cc1Br)OCO2` (stereo not given) to `Clc1ccc2c(c1)C(Br)c1cc(Cl)cc(Cl)c1-2` (stereo not given), the growth falls from 108% to 96.7%.

`Cc1ccc(NC(=S)NNC(=S)NNc2ccccc2)cc1C` showed a growth of 99.6%.

`Cc1nn2c(-c3nc4cc(Cl)c(Cl)cc4[nH]3)c(-c3ccc(F)cc3)nc2s1` was tested, and the growth was 8.3% (active).
With `O=C1COCCN1c1ccc(NCc2cn(Cc3ccc(F)cc3)c3ccccc23)cc1` the growth was -66.9% (active).
In the case of `CCSc1nc(-c2cccs2)n2nc(-c3ccco3)cc2n1`, the growth is reported as -37.1% (active).
For `COc1cc(C(=O)c2cc(C(C)=O)c3ccc(C)cn23)cc(OC)c1OC`, the growth was -2.89% (active).
`CCCCCCCCCCN=C(N)N=C(N)N` was tested, and the growth was -12.9% (active).
In the case of `CC[C@H](CO)Nc1ccc2ncc(C#Cc3cncc(C(=O)Nc4ccc(CN5CCN(C)CC5)c(C(F)(F)F)c4)c3)n2n1`, the growth is reported as -67.8% (active).
With `C=C[C@]1(C)C=C2C(=O)[C@@]3(O)OC[C@@]4(CCCC(C)(C)C43O)C2(O)C(O)C1` (stereo not given in full) the growth was -18.7% (active).
In the case of `CCC(=C(c1ccc(OCCN2CCCCC2)cc1)c1ccc(OCCN2CCCCC2)cc1)c1ccc(Cl)cc1`, the growth is reported as -77% (active).
With `COc1cc(-c2ccc(-[n+]3nc(-c4ccc([N+](=O)[O-])cc4)nn3-c3ccc([N+](=O)[O-])cc3)c(OC)c2)ccc1-[n+]1nc(-c2ccc([N+](=O)[O-])cc2)nn1-c1ccc([N+](=O)[O-])cc1` the growth was -62.2% (active).
